# Shown is part of a subset that was picked to be rich in hits.
# SARS PLP yeast: blocks SARS-CoV papain-like protease in a yeast assay | S. cerevisiae expressing SARS-CoV PLpro, growth rescue | AID 485353 | Potency, µM (titrated, usually from 32.9 µM), most hits filed as activators | hit rate 0.19% among 330,000; also: nearly all actives have a fitted effect of over 55% in size
# LmPK inh: blocks Leishmania mexicana pyruvate kinase activity | purified LmPK, Kinase-Glo ATP luminescence, 1 h | Q27686 | hit rate 0.37% among 290,000 | Potency, µM (doses to about 57.5 µM), most hits filed as inhibitors; active = well fitted curve in the direction sought with a large enough effect; inconclusive = small, poorly fitted or top-dose-only effect, or another doubt; inactive = no such curve, though single readings can be large; an effect the other way counts as inactive or inconclusive
# Target sequence (Q27686 whole entry, looked up): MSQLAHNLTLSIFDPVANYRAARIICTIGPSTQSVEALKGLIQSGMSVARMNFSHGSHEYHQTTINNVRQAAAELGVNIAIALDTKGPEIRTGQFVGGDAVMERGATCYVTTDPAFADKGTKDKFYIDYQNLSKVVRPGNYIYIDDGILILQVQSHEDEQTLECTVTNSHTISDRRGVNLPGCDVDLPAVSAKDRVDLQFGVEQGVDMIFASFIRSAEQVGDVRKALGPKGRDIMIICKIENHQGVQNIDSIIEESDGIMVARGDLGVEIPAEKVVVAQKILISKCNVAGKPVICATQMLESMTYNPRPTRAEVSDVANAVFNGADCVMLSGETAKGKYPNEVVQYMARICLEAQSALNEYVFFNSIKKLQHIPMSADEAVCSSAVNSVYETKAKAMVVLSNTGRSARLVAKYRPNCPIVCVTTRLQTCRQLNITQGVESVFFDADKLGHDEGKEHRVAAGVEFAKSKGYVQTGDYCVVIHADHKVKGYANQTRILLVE
#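 qHTS format; LmPK 0.1 nM; substrates PEP 0.5 mM and ADP 0.1 mM. One-hour room-temperature incubation, then coupled luciferase luminescence; 0.5 nM enzyme wells mark activation.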
# Cycloheximide cs: counter-screen for Shiga toxin inhibitors: cycloheximide protein synthesis inhibition; cell reporter, cycloheximide protein synthesis inhibition counterscreen; max response, %; hit rate 12% among 300,000; in the data active = max response mostly above about 13%, no sharp cut-off; inactive = mostly below about 14%; also: read at 38.3 µM for the half of the compounds with a filed dose
# TbPYK inhibitor: inhibitors of Trypanosoma brucei pyruvate kinase | TbPYK enzyme, Kinase-Glo Plus ATP luminescence, 45 min | Potency, µM (highest dose often 76.8 µM), hits mostly inhibitors | hit rate 0.12% among 410,000 | AID 624173; active = well fitted curve in the direction sought with a large enough effect; inconclusive = small, poorly fitted or top-dose-only effect, or another doubt; inactive = no such curve, though single readings can be large; an effect the other way counts as inactive or inconclusive; also: nearly all actives have a fitted effect of over 50% in size
#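 Activity of T. brucei pyruvate kinase was followed by Kinase-Glo Plus luminescence after the enzyme reacted 45 min at room temperature with 130 uM ADP (final) and substrate. Test compounds were added before ADP at multiple concentrations.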
# Shiga toxin inh: blocks Shiga toxin action in Vero cells | inhibition, % at 38.7 µM | Vero cells, Shiga toxin protein synthesis inhibition reporter | hit rate 9.2% among 290,000; in the data active = inhibition mostly above about 28%, no sharp cut-off; inactive = mostly below about 43%
# NS1 function inh: inhibitors of influenza NS1 protein function; Potency, µM (series often up to 46.1 µM); hit rate 0.4% among 270,000; AID 2326; also: actives are rising curves; nearly all actives have a fitted effect of over 50% in size
#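 OD600 was taken as the measure of yeast growth restored by compound in an NS1-expressing S. cerevisiae strain. Cells had been washed out of glucose medium and diluted 1:100 into galactose -URA medium, pH 6.0.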
# A number is an active result; . = inactive; ? = inconclusive; / = no result given. Unless noted, calls follow the shape of the full dose curve.
SMILES,SARS PLP yeast,LmPK inh,Cycloheximide cs,TbPYK inhibitor,Shiga toxin inh,NS1 function inh
CCN1CCC[C@@H]1CNC(=O)c1cc(S(=O)(=O)CC)ccc1OC,/,/,/,.,/,/
O=C(CN1CCOCC1)N/N=C/C(Br)=C\c1ccccc1,.,.,.,.,.,/
COc1ccc(Cc2nnc(-c3cccc(C)c3)o2)cc1OC,?,.,20.7,.,43.5,.
CN(Cc1cn[nH]c1-c1ccc(-c2ccccc2)cc1)CC1CCOCC1,.,.,17.4,.,.,.
Cn1cccc1C(=O)Nc1ccc(Cl)c(S(=O)(=O)N2CCCCC2)c1,.,/,/,.,/,/
CCOC(=O)c1ccc(NC(=O)CC2SCCNC2=O)cc1 (configuration not stated),.,.,38.3,.,96.4,.
Brc1ccc2[nH]c3c(N4CCc5ccccc5C4)ncnc3c2c1,.,.,49,.,72,.
COc1ccc(C(O)c2nc(-c3cc(F)cc(F)c3)cs2)cc1 (configuration not stated),/,/,/,.,/,/
COc1cc(O)ccc1C(=O)CCc1ccc(O)cc1,.,.,12,.,.,.
O=C(CC[C@H]1O[C@@H](n2ccc(=O)[nH]c2=O)[C@H](O)[C@@H]1O)N[C@H](Cc1ccccc1)C(=O)NCC1CCCCC1,/,/,/,.,/,/
S=C(Nc1ccc(Cl)cc1)NC1CCCCC1,.,.,41,.,68,.
Cc1ccc(-n2c(SCCC(C)C)nc3sc4c(c3c2=O)CC(C)(C)OC4)cc1,/,/,/,.,/,/
COC(=O)c1ccc(N=NN2CCOCC2)cc1,?,.,40.9,.,34.4,.
O=C(CNC(=O)c1ccco1)OCc1ccc(C(=O)Oc2ccccc2)cc1,.,.,33,.,24,.
CCCn1c(=O)c2ccccc2n2c(SCCOc3ccc(Cl)cc3)nnc12,.,.,.,.,70,.
COC(=O)c1cc(-c2ccc(OC)cc2)n[nH]1,.,.,27.5,.,103.4,.
C=CCC(=O)NC1CC(C)(C)Cc2c1cnn2-c1ccc(C)cc1 (configuration not stated),.,.,.,.,.,.
CCOc1ccc(C(=O)Nc2cc(-c3nc4cc(OC)ccc4o3)ccc2C)cc1[N+](=O)[O-],/,/,/,.,/,/
O=C(N/N=C/c1cccs1)C(O)c1ccccc1 (configuration not stated),.,.,.,.,.,.
Cc1nn(-c2ccccc2)c(Cl)c1/C=N/NC(=O)c1ccn[nH]1,.,.,21,.,.,.
O=C(Nc1ccc2c(c1)CN(Cc1ccc(CO)o1)CC2)c1ccc(C(F)(F)F)cc1,.,.,44,.,.,.
Cc1ccc(-c2nn(Cc3ccccc3)cc2C(=O)O)cc1,.,.,.,.,.,.
O=C(Nc1cc2c(cc1C(=O)O)OCCCO2)c1ccc(F)cc1F,.,.,16.9,.,.,.
COc1ccc(-c2nnc(NC(=O)Cc3ccccc3)s2)c(OC)c1,.,.,.,.,.,.
COc1ccc(C2C(=O)N(C3CCC(C)CC3)CC(=O)N2C2CCCC2)cc1OC (configuration not stated),/,/,/,.,/,/
SMILES,SARS PLP yeast,LmPK inh,Cycloheximide cs,TbPYK inhibitor,Shiga toxin inh,NS1 function inh
Clc1cncc(Cl)c1N/N=C/c1ccccc1,.,.,29,.,48,.
CC1(C)COC(c2coc3ccccc3c2=O)OC1,.,.,46,.,87,.
CC(C)c1ccc(-n2c(O)c(/C=N/NC(=O)c3ccccc3O)c(=O)[nH]c2=S)cc1,.,.,32.6,.,47.6,?
c1cnc2ccc3ncccc3c2c1,.,.,.,.,.,.
O=C(CC(=O)Nc1ccccc1C(=O)O)NNC(=O)Cc1ccccc1,.,.,.,.,.,.
CCN(CC)C(=O)CSc1nc2ccccc2c(=O)n1-c1cccc(OC)c1,.,.,.,.,.,.
NNC(=O)c1nc2ccccc2s1,/,/,/,.,/,/
CC(=O)OC(COc1ccccc1)Cn1cnc2cc(C)c(C)cc21 (configuration not stated),.,.,.,.,.,/
CCOC(=O)c1snc2c(=O)[nH]cnc12,.,.,.,.,.,.
C=CCC[C@@H](Cc1ccc(F)cc1)C(=O)OC[C@@H](NC(=O)[C@H](CC=C)CC(=O)NCCO)C(C)(C)C,.,/,/,.,/,/
O=C(CCl)N1CCN(S(=O)(=O)Cc2ccccc2)CC1,.,/,/,.,/,/
CCOc1ccc(C(=O)NCCc2sc(-c3ccc(F)cc3)nc2C)cc1,/,/,/,.,/,/
O=C(NCCOc1ccccc1F)c1cc(F)c(F)cc1Cl,.,.,36,.,86,.
CC(=O)C1=C(c2cccc([N+](=O)[O-])c2)N(C(C)=O)n2c(C)nnc2S1,.,.,18,.,.,/
COCCn1c(C)cc(C(=O)COC(=O)c2ccc3ncsc3c2)c1C,.,.,23.9,?,109.8,.
O=C(NCCc1ccc(Cl)cc1)c1ccc2nc[nH]c2c1,.,.,.,.,.,/
O=C(CSc1nc2c([nH]c3ccccc32)c(=O)n1-c1ccccc1)Nc1ccccc1F,/,/,/,.,/,/
CCOc1ccccc1NC(=O)CCc1c(C)nn(-c2ccc(N3CCCCC3)nn2)c1C,.,.,.,.,.,.
Oc1ccc(N=Nc2ccccc2)o1,.,.,30,.,42,.
Cc1cc(=O)n2cn[nH]c2n1,/,/,/,.,/,/
COc1ccc(C(=O)N[C@H](C(=O)Nc2nc3c(s2)CCCC3)C(C)C)cc1,.,.,59,.,79,.
COc1ccccc1-n1c(SCC(=O)Nc2ccccc2C)nc(O)cc1=O,.,.,.,.,.,?
NC(=O)N/N=C/c1ccccc1OC(=O)c1cc2ccccc2oc1=O,.,.,26,.,77,.
CCCC[C@@H](C=O)NC(=O)[C@H](CC(C)C)NC(=O)[C@H](CC(C)C)NC(C)=O,/,/,42,/,77,/
O=[N+]([O-])c1cccc2ccc(/C=C/c3ccc(F)cc3)nc12,.,.,131.5,.,94.7,.
O=C(CCl)Nc1cc(-c2ccccc2)nn1-c1ccccc1,.,.,27.5,.,.,.
CCC(C)(C)NC(=O)CN(C(=O)C(=O)Nc1ccc2c(c1)OCCO2)C1CC1,.,.,12.4,.,.,.
CCOC(=O)Nc1nc2ccccc2s1,.,.,31.4,.,66.0,.

# Compound activity (PubChem BioAssay)
